Source: PubChem BioAssay (The Scripps Research Institute Molecular Screening Center)
ssDAF-12 act: S. stercoralis DAF-12 nuclear receptor activators, primary screen, cell-based, luminescence, HEK293, GRIP1 co-expression, lit1-tk-luc. activation, % at 6.8 µM. HEK293 ssDAF-12/GRIP1 lit1-tk-luc reporter; % of 3 µM dafachronic acid response. AID 652126, 2013. 370,000 tested, 1% active;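 active means activation above the mean over all tested compounds plus 3 SD, cut at about 0.9% in these data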;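 further: 0% = DMSO-only wells and 100% = 3 µM delta7-dafachronic acid wells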
hgDAF12 agonist: H. glycines DAF-12 receptor agonists, primary screen, cell-based, luminescence, HEK293, GAL4 fusion, UAS-luciferase. HEK293 GAL4-hgDAF12 UAS-luciferase reporter, agonist luminescence; normalized to butyrate control. activation, % at 6.8 µM. AID 687014, 2013. 370,000 tested, 1.8% active. Nuclear hormone receptor DAF-12 (Heterodera glycines), GAL4 fusion;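 active means activation above a cutoff set at the mean of all screened compounds plus 3 SD, cut at about 10% in these data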;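 further: 0% = DMSO wells and 100% = sodium butyrate wells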
AHR act: AHR activators, primary screen, cell-based, luminescence, luciferase reporter, human; Aryl hydrocarbon receptor (Homo sapiens), P35869; AHR-responsive luciferase reporter cells; activation, % at 5 µM; 320,000 tested, 2.5% active; in the data active means activation above about 47%;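 further: 0% = vehicle wells and 100% = reference agonist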
DAX1 inh-1: DAX1 (NR0B1) inhibitors on StAR promoter, primary screen, cell-based, luminescence, SF-1 (NR5A1), full-length DAX-1; 370,000 tested, 1.1% active; inhibition, % at 6.8 µM; HEK293T StAR-luciferase reporter, SF-1/DAX-1 repression relief; AID 652010, 2013;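 active means inhibition above the mean over all tested compounds plus 3 SD, cut at about 3.6% in these data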;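 further: 0% = DAX-1 cells with DMSO and 100% = cells lacking DAX-1 with DMSO; higher inhibition means more luminescence from relief of DAX-1 repression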
DAX1 inh-2: DAX1 (NR0B1) inhibitors, primary screen, cell-based, HEK293, Gal4-DAX1, luciferase luminescence | 340,000 tested, 0.99% active | inhibition, % at 6.75 µM | HEK293 Gal4-DAX1 luciferase reporter;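 active means inhibition above the mean over all tested compounds plus 3 SD, cut at about 4.2% in these data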;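 further: 0% = DAX1-transfected cells with DMSO and 100% = empty-vector control cells with DMSO; inhibition shows as a rise in luminescence from relieved DAX1 repression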
Target sequence (P51843 207-470 limits assumed): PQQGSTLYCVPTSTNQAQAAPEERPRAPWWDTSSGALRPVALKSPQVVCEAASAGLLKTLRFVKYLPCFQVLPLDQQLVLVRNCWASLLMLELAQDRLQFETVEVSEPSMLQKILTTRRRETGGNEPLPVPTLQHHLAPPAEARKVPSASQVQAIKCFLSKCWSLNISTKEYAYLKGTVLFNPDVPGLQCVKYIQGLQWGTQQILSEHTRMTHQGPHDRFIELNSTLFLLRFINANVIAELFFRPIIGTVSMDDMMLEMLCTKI
hcDAF-12 act: H. contortus DAF-12 nuclear receptor activators, primary screen, cell-based, luminescence, HEK293, lit1-tk-luc reporter; HEK293 hcDAF-12 lit1-tk-luc reporter; 0% DMSO, 100% Δ7-dafachronic acid; activation, % at 6.8 µM; 370,000 tested, 1.4% active;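 active means activation above the mean of all tested compounds plus 3 SD, cut at about 5.5% in these data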;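 further: 100% = response to 3 µM Δ7-dafachronic acid high control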
An asterisk follows results filed as active; . = no result given. A selection: hits, their analogues and other compounds. The true share with any hit is near 5.7%.

SMILES | ssDAF-12 act | hgDAF12 agonist | AHR act | DAX1 inh-1 | DAX1 inh-2 | hcDAF-12 act
CC(C)(C)c1ccc(C(=O)/C(C#N)=C/c2cccs2)cc1 | -1.8 | 0.0 | 4.0 | 0.2 | 4.6* | 0.0
CCOC(=O)c1cc2nc(-c3ccccc3)cc(C)n2n1 | -1.2 | -0.8 | 0.5 | -0.1 | 0.0 | 0.7
O=C(Cn1cnc2ccccc2c1=O)c1ccc2c(c1)OCCO2 | -0.4 | 11.4* | 8.7 | 2.4 | 2.2 | 3.2
COc1ccc2[nH]c(C(=O)Nc3ccc(F)cc3Br)cc2c1 | -0.5 | 4.2 | 49.9* | -0.5 | 2.6 | 3.8
COc1cc(-c2noc(-c3ccccc3C(=O)NCc3ccco3)n2)cc(OC)c1OC | -1.3 | -4.2 | 2.6 | -0.1 | -1.2 | -2.0
O=C(CS(=O)Cc1ccccc1Cl)Nc1ccccc1Cl (centres undefined) | -0.7 | 0.1 | 3.8 | 0.3 | -0.8 | -1.6
CN(/N=C/c1ccncc1)C1=NCCN1 | -0.6 | 0.4 | 4.7 | -0.1 | -0.1 | -0.7
COc1cc(OC)cc(C(=O)Nc2ncn[nH]2)c1 | -1.4 | 0.3 | 10.8 | -0.4 | 1.0 | -0.8
Fc1ccc(NCc2cccnc2)cc1F | 1.2* | 0.6 | -0.1 | 0.4 | -1.2 | 3.9
O=c1[nH]c(SCc2n[nH]c(=S)n2-c2ccccc2)nc2ccccc12 | -0.9 | 0.3 | 9.5 | 0.7 | 0.6 | 0.4
COc1ccccc1OCCn1cc(/C=N/NC(N)=S)c2ccccc21 | -1.8 | -4.5 | 69.5* | -2.4 | -0.9 | -1.5
O=C(NCCc1c[nH]c2ccccc12)c1cncc(Br)c1 | 0.1 | 1.5 | 49.3* | -0.3 | -0.4 | 3.3
COc1ccc(CCC(=O)Nc2cc3c4c(c2)CC(=O)N4CCC3)cc1 | -0.9 | 0.5 | 5.7 | 1.6 | 0.5 | -1.4
COc1ccc(C)cc1S(=O)(=O)Nc1cccc(-c2ccc(N3CCCCCC3)nn2)c1 | -1.7 | 3.0 | 1.8 | 0.2 | 0.0 | -3.5
COc1ccc(NC(=O)Nc2ccc3c(c2)C(=O)N([C@H](C)CO)C[C@H](C)[C@@H](CN(C)S(=O)(=O)c2ccc(OC)cc2)O3)cc1 | -0.8 | -0.6 | 0.1 | 0.0 | 6.4* | -0.8
CC(=O)Nc1cccc(/C(C)=N/NC(=O)c2cc(-c3ccncc3)nc3ccccc23)c1 | -1.7 | 2.8 | 6.2 | 0.7 | -1.8 | -0.1
Cc1ccc(-c2cc(C(=O)NN=Cc3ccccc3OCC(=O)O)[nH]n2)cc1 | -1.2 | 4.3 | . | 0.1 | . | 2.3
CS(=O)(=O)N(CC(=O)N1CCOCC1)c1ccc(Cl)cc1 | 0.3 | -0.2 | 5.6 | -0.5 | 0.4 | 6.0*
O=C(Nc1ccc2c(c1)OCO2)c1ccc(=O)[nH]n1 | -1.2 | 3.4 | 78.4* | 1.6 | -1.1 | 0.8
O=C1N=c2ccccc2=C1c1[nH]c(=S)[nH]c1O | -0.8 | 0.5 | 61.4* | -0.4 | -2.2 | 2.6
N/C(=N\N=C\c1ccc2c(c1)OCO2)SC1CC(=O)N(c2ccc(C(=O)O)cc2)C1=O (centres undefined) | -0.2 | 0.6 | 0.6 | 0.4 | -0.5 | 0.9
Cc1ccc(NC(=O)c2ncn(CCCNCC3CCCCC3)n2)cc1C | -0.3 | 6.9 | . | 3.9* | 0.3 | -1.2
COc1ccccc1/C=N\NC(=O)c1cccc(S(=O)(=O)N(C)C)c1 | -1.6 | 0.5 | . | 0.3 | . | -0.9
CC(C)Oc1ccc(C(=O)/C(=C\c2cccs2)c2nc3ccccc3o2)cc1 | -1.2 | -3.0 | -0.2 | -0.9 | -2.8 | -2.1
O=C(OCc1ccccc1)N1CCC2CC1c1cc(-c3ccc4c(c3)OCO4)ccc12 (centres undefined) | -0.8 | 3.5 | . | -0.7 | -0.1 | 0.0
SMILES | ssDAF-12 act | hgDAF12 agonist | AHR act | DAX1 inh-1 | DAX1 inh-2 | hcDAF-12 act
CC(=O)c1cccc(NC(=O)c2cc3ccccn3n2)c1 | -0.4 | 7.4 | 14.9 | 3.7* | -0.2 | 1.3
CCOC(=O)[C@]12CCC=C1N(Cc1ccccc1)C(=O)[C@H](CC(=O)N1CCOCC1)C2 | -0.8 | 1.8 | . | 4.3* | . | 1.7
CCN1CCN(Cc2ccc(OCc3ccccc3)cc2)CC1 | -1.2 | 12.7* | 6.8 | 1.8 | 1.8 | 3.2
C=C(C)C(O)COc1c2occc2c(OC)c2ccc(=O)oc12 (centres undefined) | -1.8 | -0.1 | 54.6* | -0.1 | -0.9 | -1.0
COc1ccc(-c2nnc(-c3cccs3)o2)cc1OC | 0.0 | 12.0* | 0.8 | 2.6 | 1.1 | 1.0
O=c1c(/C=N/Nc2ccccc2)c(Sc2nnnn2-c2ccccc2)nc2ccccn12 | -0.2 | 12.3* | . | 0.1 | -2.5 | 6.3*
COc1ccc(OC)c(CC(NC(C)=O)C(=O)NC2CCN(C(=O)c3cccc(C)c3)CC2)c1 (centres undefined) | -0.8 | -1.6 | . | 0.2 | 1.2 | 1.2
COc1cccc(NC(=O)CN(C)C(C)C(=O)Nc2ccc(C(C)=O)cc2)c1 (centres undefined) | -1.1 | -5.0 | 5.1 | -0.3 | 6.8* | -1.4
COc1cccc(C(=O)Nc2cnn(C(C)C)c2)c1 | -0.7 | 8.0 | 39.5 | 2.0 | 1.5 | 1.2
CCn1c(/C=C/c2c(C)n(CC)c3ccccc23)nc2ccccc2c1=O | -0.8 | -1.1 | 1.7 | -0.1 | -0.3 | 1.3
O=C(NCc1ccccc1)C(c1ccc(-c2ccccc2)cc1)n1c(=O)c(-c2cc3ccccc3[nH]2)nc2ccccc21 (centres undefined) | 1.6* | 4.9 | . | 2.5 | . | 4.8
COC(=O)c1ccccc1NC(=O)CC(=O)Nc1ccccc1C(=O)OC | -0.7 | 0.7 | 5.0 | 0.2 | 1.0 | 1.8
O=C(NC1CCCC1)C(c1ccccc1)n1c(CSCCOc2ccccc2)nc2ccccc21 (centres undefined) | -2.4 | -16.0 | . | -4.4 | . | -6.4
CCC(=O)N1C(C(=O)N2CCCC2)CSC1c1ccc(OC)cc1 (centres undefined) | -1.1 | 0.8 | -0.3 | -0.4 | 4.3* | -1.0
CC(=O)Oc1cccc(C2C3=C(CC(C)(C)CC3=O)Nc3ccccc3N2C(C)=O)c1 (centres undefined) | -0.7 | -1.0 | -0.2 | -0.7 | 2.5 | 0.7
Cc1ccc(OCc2cc(C(=O)N3CCCCCCC3)no2)cc1C | -0.1 | 2.5 | 1.3 | 1.3 | 1.3 | 2.3
Cc1ccccc1NC(=O)NCCN1C(=O)C2C3C=CC(C3)C2C1=O (centres undefined) | -1.5 | 5.6 | 2.5 | 0.0 | 4.7* | -2.8
Cc1cc(C(=O)COc2ccccc2[N+](=O)[O-])c(C)n1C1CC1 | -1.1 | 2.8 | 63.2* | 1.5 | 0.7 | 1.8
O=C(O)c1ccc(N/N=C/c2ccc(OC(=O)c3cccc(Cl)c3)cc2)cc1 | -1.4 | 4.5 | -8.2 | 1.3 | -2.6 | -0.5
COc1ccc(-c2nnc(SCC(=O)Nc3cc(C)on3)n2N)cc1OC | -0.3 | 0.1 | 1.5 | -0.5 | -0.5 | -2.0
CSc1ccc(C(c2c(C(=O)O)[nH]c3ccccc23)c2c(C(=O)O)[nH]c3ccccc23)cc1 | -1.1 | -0.4 | 16.1 | 0.0 | 1.6 | 5.6*
